Source: PubChem BioAssay (NCATS)
Records with an inconclusive call do not appear. Where a call stands in place of a potency, no number is given. The source made the active and inactive calls. Unless noted, calls follow the shape of the full dose curve.

Assays:
[1] = qHTS for Inhibitors of the Functional Ribonucleoprotein Complex (vRNP) of Lassa (LASV) Arenavirus: LASV Primary Screen - GLuc reporter signal (AID 1347082; calls by dose curve; tested in HEK293 reporter line; also: nearly all actives have a fitted effect of over 60% in size; also: potency is read from the fitted curve at half-maximal effect); details: LASV minigenome vRNP, Gaussia luciferase reporter; series mostly up to 57.5 µM
[2] = qHTS for Inhibitors of the Functional Ribonucleoprotein Complex (vRNP) of Lassa (LASV) Arenavirus: Viability assay - alamar blue signal for LASV Primary Screen (AID 1347083; calls by dose curve; tested in HEK293 reporter line; also: nearly all actives have a fitted effect of over 80% in size; also: potency is read from the fitted curve at half-maximal effect); details: cell viability, alamar blue fluorescence (LASV minigenome counter-screen); series mostly up to 57.5 µM
[3] = qHTS for Inhibitors of the Functional Ribonucleoprotein Complex (vRNP) of Lymphocytic Choriomeningitis Arenaviruses (LCMV): Viability assay - alamar blue signal for LCMV Primary Screen (AID 1347085; calls by dose curve; tested in HEK293 reporter line; also: nearly all actives have a fitted effect of over 80% in size; also: potency is read from the fitted curve at half-maximal effect); details: alamar blue viability counter-screen, LCMV vRNP screen cells; series mostly up to 57.5 µM
[4] = target: Nucleoprotein (Lymphocytic choriomeningitis virus (strain Armstrong)) (UniProt P09992); assay: qHTS for Inhibitors of the Functional Ribonucleoprotein Complex (vRNP) of Lymphocytic Choriomeningitis Arenaviruses (LCMV): LCMV Primary Screen - GLuc reporter signal (AID 1347086); details: LCMV minigenome vRNP cell assay, Gaussia luciferase reporter; series mostly up to 57.5 µM; also: nearly all actives have a fitted effect of over 70% in size; also: potency is read from the fitted curve at half-maximal effect
Sequence of Nucleoprotein (Lymphocytic choriomeningitis virus (strain Armstrong)) (P09992 whole entry, looked up): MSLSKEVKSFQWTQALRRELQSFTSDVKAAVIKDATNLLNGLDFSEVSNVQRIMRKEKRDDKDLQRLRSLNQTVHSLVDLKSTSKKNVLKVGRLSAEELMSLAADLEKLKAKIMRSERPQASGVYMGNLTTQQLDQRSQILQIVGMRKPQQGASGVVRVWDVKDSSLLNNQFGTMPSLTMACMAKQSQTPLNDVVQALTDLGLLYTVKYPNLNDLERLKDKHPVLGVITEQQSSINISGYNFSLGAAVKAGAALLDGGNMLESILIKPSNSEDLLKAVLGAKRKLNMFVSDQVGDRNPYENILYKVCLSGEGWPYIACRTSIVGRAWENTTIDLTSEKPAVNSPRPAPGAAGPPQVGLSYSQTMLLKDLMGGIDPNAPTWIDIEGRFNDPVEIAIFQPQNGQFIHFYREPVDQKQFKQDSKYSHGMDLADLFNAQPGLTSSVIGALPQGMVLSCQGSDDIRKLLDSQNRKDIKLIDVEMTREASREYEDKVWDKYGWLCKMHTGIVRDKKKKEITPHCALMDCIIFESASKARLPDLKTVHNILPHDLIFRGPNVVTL

[5] = Cytotoxicity counterscreen for inhibitors of SARS-CoV-2 cell entry (AID 1645845); details: cell viability (SARS-CoV-2 entry assay cells); series mostly up to 57.1 µM; also: nearly all actives have a fitted effect of over 50% in size
Summary of the method: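 Expi293F/hACE2 cells seeded overnight; cpd pin-transferred in DMSO, 1 h preincubation, + media, 48 h 37 C 5% CO2; ATPLite 1step luminescence; normalized to cells and no cells.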

[6] = Primary qHTS to identify inhibitors of SARS-CoV-2 cell entry (AID 1645846); details: SARS-CoV-2 pseudovirus cell entry assay, luminescence; activity change, negative = inhibition: at 57.1 µM (top of the series) unless noted; series mostly up to 57.1 µM; also: nearly all actives have a fitted effect of over 45% in size
Summary of the method: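 Using luciferase-reporting pseudoviruses carrying Wuhan-Hu-1 spike, the screen tracks entry into stably ACE2-expressing cells over 48 hr. Activity is expressed relative to spike particles versus particles lacking any fusion protein.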

[7] = target: Cytochrome P450 3A4 (Homo sapiens) (UniProt P08684); assay: qHTS Assay for Activators of Cytochrome P450 3A4 (AID 885; active = well fitted curve in the direction sought with a large enough effect; an effect the other way counts as inactive or inconclusive; also: nearly all actives have a fitted effect of over 65% in size); details: recombinant CYP3A4, Luciferin-PPXE luminescence, 60 min; series mostly up to 57.1 µM
Sequence of Cytochrome P450 3A4 (Homo sapiens) (P08684 whole entry, looked up): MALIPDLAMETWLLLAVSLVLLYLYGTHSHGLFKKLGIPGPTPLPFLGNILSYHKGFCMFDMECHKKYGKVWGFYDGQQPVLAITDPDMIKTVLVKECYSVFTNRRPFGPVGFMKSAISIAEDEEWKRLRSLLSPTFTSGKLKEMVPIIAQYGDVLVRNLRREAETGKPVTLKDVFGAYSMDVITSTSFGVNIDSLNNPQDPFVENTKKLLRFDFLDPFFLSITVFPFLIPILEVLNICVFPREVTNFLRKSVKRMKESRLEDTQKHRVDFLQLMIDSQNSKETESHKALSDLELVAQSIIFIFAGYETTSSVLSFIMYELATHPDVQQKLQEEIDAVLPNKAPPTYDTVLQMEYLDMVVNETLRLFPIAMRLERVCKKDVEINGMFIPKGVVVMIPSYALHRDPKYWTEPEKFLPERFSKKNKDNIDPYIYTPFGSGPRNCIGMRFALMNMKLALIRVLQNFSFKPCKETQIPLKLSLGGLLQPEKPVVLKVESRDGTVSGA
Summary of the method: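 20nM CYP3A4 + 25uM Luciferin-PPXE (=KM), 200mM KPO4; cpd 10 min RT; NADPH regen, 60 min RT; stop w/ detection buffer, 20 min; luminescence. Normalized to 57 uM ketoconazole.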

[8] = target: Cytochrome P450 2C19 (Homo sapiens) (UniProt P33261); assay: qHTS Assay for Inhibitors and Substrates of Cytochrome P450 2C19 (AID 899; active = well fitted curve in the direction sought with a large enough effect; an effect the other way counts as inactive or inconclusive; also: potency is read from the fitted curve at half-maximal effect; nearly all actives have a fitted effect of over 60% in size); details: recombinant CYP2C19, luciferin-H EGE luminescence; series mostly up to 57.1 µM
Sequence of Cytochrome P450 2C19 (Homo sapiens) (P33261 whole entry, looked up): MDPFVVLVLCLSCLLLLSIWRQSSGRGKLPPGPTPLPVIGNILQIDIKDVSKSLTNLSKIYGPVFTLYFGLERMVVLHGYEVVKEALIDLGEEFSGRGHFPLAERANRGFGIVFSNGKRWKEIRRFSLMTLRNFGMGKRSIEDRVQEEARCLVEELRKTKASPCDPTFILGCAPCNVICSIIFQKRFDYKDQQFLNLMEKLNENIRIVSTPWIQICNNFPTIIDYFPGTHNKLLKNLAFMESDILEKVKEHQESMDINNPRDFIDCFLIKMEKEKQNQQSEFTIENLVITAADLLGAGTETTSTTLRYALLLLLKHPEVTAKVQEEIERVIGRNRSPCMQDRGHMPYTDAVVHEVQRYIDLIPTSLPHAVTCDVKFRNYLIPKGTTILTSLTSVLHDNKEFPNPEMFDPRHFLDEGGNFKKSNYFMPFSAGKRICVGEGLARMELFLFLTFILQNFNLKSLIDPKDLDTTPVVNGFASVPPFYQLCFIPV
Summary of the method: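 Human CYP2C19 (5nM) with Luciferin-H EGE at 10uM (its KM) in 50mM KPO4 was preincubated with compound for 10 min at 37C. NADPH regeneration started a 60 min 37C reaction. Luciferin was read by luminescence, normalized to 57uM ketoconazole.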

[9] = target: Alpha-galactosidase (Coffea arabica) (UniProt Q42656); assay: Counterscreen for Glucocerebrosidase Inhibitors: qHTS Assay for Coffee Bean alpha-Galactosidase at pH 4.5 (AID 957; active = well fitted curve in the direction sought with a large enough effect; an effect the other way counts as inactive or inconclusive); details: purified coffee bean alpha-galactosidase, fluorogenic substrate; series mostly up to 76.9 µM
Sequence of Alpha-galactosidase (Coffea arabica) (Q42656 whole entry, looked up): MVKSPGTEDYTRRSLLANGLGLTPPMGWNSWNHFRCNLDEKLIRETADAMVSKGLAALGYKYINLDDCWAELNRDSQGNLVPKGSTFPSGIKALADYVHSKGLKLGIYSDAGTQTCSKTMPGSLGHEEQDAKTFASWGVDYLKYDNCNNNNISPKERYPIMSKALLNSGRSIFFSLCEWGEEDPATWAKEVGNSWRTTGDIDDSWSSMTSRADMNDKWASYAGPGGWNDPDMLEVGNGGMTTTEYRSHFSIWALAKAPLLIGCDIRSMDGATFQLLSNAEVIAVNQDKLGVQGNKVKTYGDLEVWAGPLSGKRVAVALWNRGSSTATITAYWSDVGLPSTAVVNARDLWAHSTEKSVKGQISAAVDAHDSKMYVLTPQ
Summary of the method: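 Green coffee bean enzyme (2 nM final) was incubated with compounds (0.7 nM to 77 uM) and 4-methylumbelliferyl alpha-D-galactopyranoside (80 uM final) in 50 mM citric acid, 0.005% Tween-20, pH 4.5, 20 min at room temperature; AC50 from Hill fits.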

[10] = target: Alpha-galactosidase (Coffea arabica) (UniProt Q42656); assay: Counterscreen for Glucocerebrosidase Inhibitors: qHTS Assay for Coffee Bean alpha-Galactosidase at pH 5.9 (AID 998; active = well fitted curve in the direction sought with a large enough effect; an effect the other way counts as inactive or inconclusive); details: coffee bean alpha-galactosidase enzyme assay; series mostly up to 76.9 µM
Summary of the method: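 Green coffee bean enzyme (2 nM final) was incubated with compounds (0.7 nM–77 uM) and 4-methylumbelliferyl alpha-D-galactopyranoside (80 uM) in citrate buffer pH 5.9, 20 min at room temperature. High-pH stop; fluorescence 365/440 nm; AC50 from Hill fits.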

[11] = Inducers of the Endoplasmic Reticulum Stress Response (ERSR) in human glioma: Validation (AID 504836; active = well fitted curve in the direction sought with a large enough effect; an effect the other way counts as inactive or inconclusive); details: human glioma cells, ER stress response reporter; series mostly up to 38.3 µM
Summary of the method: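 Stably transfected U87-MG human glioma cells carrying a GRP78-based luminescent sensor were seeded at 1000 cells/well, pin-dosed with compounds and incubated 16 h. Luciferase reagent was then added, and end-point luminescence was read after 10 min at room temperature.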

[12] = Validation screen for inhibitors of Lassa infection (AID 463096); details: Lassa virus infection, cell-based; series mostly up to 46.1 µM
[13] = target: Estrogen receptor (Homo sapiens) (UniProt P03372); assay: qHTS assay for small molecule agonists of estrogen receptor alpha signaling (AID 588514); details: ER-alpha-UAS-bla HEK293, beta-lactamase ratio, 18 h; series mostly up to 76.8 µM; also: potency is read from the fitted curve at half-maximal effect; nearly all actives have a fitted effect of over 70% in size
Sequence of Estrogen receptor (Homo sapiens) (P03372 whole entry, looked up): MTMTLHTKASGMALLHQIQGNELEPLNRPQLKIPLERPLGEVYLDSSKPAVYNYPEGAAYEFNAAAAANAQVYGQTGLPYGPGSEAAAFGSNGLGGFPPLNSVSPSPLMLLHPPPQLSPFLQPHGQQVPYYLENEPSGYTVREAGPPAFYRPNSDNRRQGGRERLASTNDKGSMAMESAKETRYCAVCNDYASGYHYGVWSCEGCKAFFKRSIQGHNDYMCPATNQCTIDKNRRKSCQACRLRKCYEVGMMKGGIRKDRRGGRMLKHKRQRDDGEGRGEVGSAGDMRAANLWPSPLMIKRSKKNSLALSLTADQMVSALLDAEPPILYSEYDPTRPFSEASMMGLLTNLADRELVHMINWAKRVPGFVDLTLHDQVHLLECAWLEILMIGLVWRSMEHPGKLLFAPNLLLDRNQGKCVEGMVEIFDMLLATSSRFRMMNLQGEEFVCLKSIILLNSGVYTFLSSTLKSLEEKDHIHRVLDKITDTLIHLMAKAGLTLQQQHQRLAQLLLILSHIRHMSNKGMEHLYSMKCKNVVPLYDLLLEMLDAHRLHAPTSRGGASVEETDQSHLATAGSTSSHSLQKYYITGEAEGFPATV
Summary of the method: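 ER-alpha-UAS-bla GripTite HEK 293 cells in medium with 2% charcoal/dextran-treated FBS were treated with compound titrations at 37 C for 18 hrs; beta-lactamase reporter read by CCF4 fluorescence after 2 hrs at RT.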

[14] = target: Bile acid receptor (Homo sapiens) (UniProt Q96RI1); assay: qHTS assay for small molecule agonists of farnesoid X receptor signaling (AID 588527); details: HEK293T FXR-UAS-bla, beta-lactamase ratio, 16 h; activation: stronger effect = higher value
Sequence of Bile acid receptor (Homo sapiens) (Q96RI1 whole entry, looked up): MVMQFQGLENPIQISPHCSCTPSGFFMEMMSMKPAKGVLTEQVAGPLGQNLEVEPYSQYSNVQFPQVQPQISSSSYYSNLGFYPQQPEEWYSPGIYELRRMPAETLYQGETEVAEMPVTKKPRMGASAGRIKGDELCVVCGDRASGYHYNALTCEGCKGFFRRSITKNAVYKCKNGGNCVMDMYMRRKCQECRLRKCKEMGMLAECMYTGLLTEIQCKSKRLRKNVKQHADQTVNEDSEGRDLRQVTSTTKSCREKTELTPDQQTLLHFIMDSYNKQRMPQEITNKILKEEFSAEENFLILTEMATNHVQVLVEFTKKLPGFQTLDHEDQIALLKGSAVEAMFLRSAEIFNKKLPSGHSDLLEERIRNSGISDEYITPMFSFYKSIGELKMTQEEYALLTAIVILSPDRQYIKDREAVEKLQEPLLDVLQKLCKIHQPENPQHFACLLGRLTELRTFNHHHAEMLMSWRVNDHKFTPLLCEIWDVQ
Summary of the method: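 FXR-UAS-bla HEK293T, 10% dialyzed FBS; cpds up to 92 uM titration, 16 h 37 C; CCF4 dye 2 h RT; fluorescence. Normalized to chenodeoxycholic acid 100 uM (100%) and DMSO (0%); Hill fit gives EC50, efficacy.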

[15] = qHTS assay for small molecule agonists of the antioxidant response element (ARE) signaling pathway (AID 651741; active = well fitted activation curve with a large enough effect in the signal ratio; the % refers to the signal ratio; also: potency is read from the fitted curve at half-maximal effect); details: HepG2 ARE-bla reporter, beta-lactamase FRET ratio, 16 h; series mostly up to 96 µM
Summary of the method: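 ARE-bla HepG2 cells (beta-lactamase reporter under ARE control) were plated at 2,000 cells/well, preincubated 5 h at 37 C/5% CO2, then treated with DMSO-dissolved compounds for 16 h at 37 C; LiveBLAzer B/G FRET substrate added, fluorescence read after 2 h at room temperature.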

[16] = qHTS profiling of the MIPE4 collection as inhibitors of Plasmodium falciparum (3D7) proliferation (AID 743344; call rule not given here); details: P. falciparum 3D7 in erythrocytes, SYBR Green DNA fluorescence, 72 h; at 28.5 µM (top of the series) unless noted
Summary of the method: (§1)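 Erythrocytes infected with P. falciparum (0.3% parasitemia, 2.5% hematocrit) incubated with compounds 72 h at 37 C, 5% CO2. Lysis with saponin/Triton buffer containing SYBR Green I, overnight at room temperature in the dark; DNA fluorescence (485/535 nm) normalised to 0.29 uM artemisinin and DMSO.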

[17] = qHTS profiling of the MIPE4 collection as inhibitors of Plasmodium falciparum (DD2) proliferation (Rep 2) (AID 743346; call rule not given here); details: P. falciparum Dd2 in erythrocytes, SYBR Green DNA, 72 h; at 28.5 µM (top of the series) unless noted
Summary of the method: as §1

[18] = qHTS profiling of the MIPE4 collection as inhibitors of Plasmodium falciparum (HB3) proliferation (AID 743347; call rule not given here); details: P. falciparum HB3 in erythrocytes, SYBR Green DNA, 72 h; at 28.5 µM (top of the series) unless noted
Summary of the method: as §1

CN(C)c1ccc(-c2nc3ncc(Cl)c(N4CCN(CC(=O)Nc5nccs5)CC4)c3[nH]2)cc1
Potency [1]: inactive | Potency [2]: inactive | Potency [3]: inactive | Potency [4]: inactive | Potency [5]: inactive | activity change, negative = inhibition [6]: -16% [at 27.1 µM]

COc1nccc(-c2c(-c3ccc(F)cc3)ncn2C2CCC(O)CC2)n1 (stereo not given)
Potency [1]: inactive | Potency [2]: inactive | Potency [3]: inactive | Potency [4]: inactive | Potency [5]: inactive | Potency [6]: inactive

O=c1c(O)c(-c2cc(O)c(O)c(O)c2)oc2cc(O)cc(O)c12
Potency [7]: inactive | Potency [8]: 10 µM (active) | outcome [9]: inactive | outcome [10]: inactive | outcome [11]: inactive | Potency [1]: inactive | Potency [2]: inactive | Potency [3]: inactive | Potency [4]: inactive | Potency [5]: inactive | Potency [6]: inactive

C[C@H]1COC2=C1C(=O)C(=O)c1c2ccc2c1CCCC2(C)C
Potency [1]: inactive | Potency [2]: inactive | Potency [3]: inactive | Potency [4]: inactive | Potency [5]: inactive | activity change, negative = inhibition [6]: -2.76%

COc1ccc(Nc2nccc(NCCO)n2)cc1
Potency [1]: inactive | Potency [2]: inactive | Potency [3]: inactive | Potency [4]: inactive | Potency [5]: inactive | Potency [6]: inactive

C[C@H](NC(=O)C(=O)Nc1ccccc1C(C)(C)C)C(=O)N[C@@H](CC(=O)O)C(=O)COc1c(F)c(F)cc(F)c1F
Potency [1]: inactive | Potency [2]: inactive | Potency [3]: inactive | Potency [4]: inactive | Potency [5]: inactive | activity change, negative = inhibition [6]: -42.2%

Cc1cncc2cccc(S(=O)(=O)N3CCCN(C(=O)CN)C[C@@H]3C)c12
Potency [1]: inactive | Potency [2]: inactive | Potency [3]: inactive | Potency [4]: inactive | Potency [5]: inactive | activity change, negative = inhibition [6]: -30.7%

CCCCC(F)(F)[C@@]1(O)CC[C@H]2[C@H](CC(=O)[C@@H]2CCCCCCC(=O)O)O1
Potency [1]: inactive | Potency [2]: inactive | Potency [3]: inactive | Potency [4]: inactive | Potency [5]: inactive | Potency [6]: inactive

O=C(CO)N1CCC(c2[nH]nc(-c3ccc(Cl)cc3)c2-c2ccncn2)CC1
Potency [1]: inactive | Potency [2]: inactive | Potency [3]: inactive | Potency [4]: inactive | Potency [5]: inactive | activity change, negative = inhibition [6]: -14.2%

CCN1/C(=C/C(C)=O)Sc2ccc(OC)cc21
outcome [9]: inactive | outcome [10]: inactive | Potency [12]: inactive | outcome [11]: inactive | Potency [1]: inactive | Potency [2]: inactive | Potency [3]: inactive | Potency [4]: inactive | Potency [5]: inactive | activity change, negative = inhibition [6]: -1.33%

CC(Oc1ccc(O)cc1)(P(=O)(O)O)P(=O)(O)O
Potency [1]: inactive | Potency [2]: inactive | Potency [3]: inactive | Potency [4]: inactive | Potency [5]: inactive | activity change, negative = inhibition [6]: -6.64%

NC(=O)c1cccc(N)c1
outcome [10]: inactive | Potency [12]: inactive | outcome [11]: inactive | Potency [1]: inactive | Potency [2]: inactive | Potency [3]: inactive | Potency [4]: inactive | Potency [5]: inactive | Potency [6]: inactive

CNc1nc(Nc2ccc(C(=O)N3CCOCC3)cc2OC)ncc1Cl
Potency [1]: inactive | Potency [2]: 24.3 µM (active) | Potency [3]: inactive | Potency [4]: inactive | Potency [5]: inactive | Potency [6]: inactive

COC(=O)[C@H](c1ccccc1Cl)N1CCc2sccc2C1
Potency [1]: inactive | Potency [2]: inactive | Potency [3]: inactive | Potency [4]: inactive | Potency [5]: inactive | activity change, negative = inhibition [6]: -28.2%

O=C1c2cccc(O)c2C(=O)c2c(O)cc(CO)cc21
Potency [13]: 20 µM (active) | activation [14]: 4.08% (inactive) | Potency [15]: 12.2 µM (active) | parasite growth, % of DMSO control [16]: 321% | parasite growth, % of control (lower = inhibition) [17]: 97.1% | growth, % of control [18]: 568% | Potency [1]: inactive | Potency [2]: inactive | Potency [3]: inactive | Potency [4]: inactive | Potency [5]: inactive | activity change, negative = inhibition [6]: -12.6%

Nc1nc2c(c(=O)[nH]1)N(C=O)[C@H](CNc1ccc(C(=O)N[C@@H](CCC(=O)O)C(=O)O)cc1)CN2
Potency [1]: inactive | Potency [2]: inactive | Potency [3]: inactive | Potency [4]: inactive | Potency [5]: inactive | Potency [6]: inactive

CCc1c(O)cc(O)c(C(=O)c2ccc(OCCN3CCOCC3)c(OC)c2)c1CC(=O)N(CCOC)CCOC
Potency [1]: 12.2 µM (active) | Potency [2]: 6.11 µM (active) | Potency [3]: 5.44 µM (active) | Potency [4]: 3.43 µM (active) | Potency [5]: inactive | activity change, negative = inhibition [6]: -26.7%

O=c1c(O)c(-c2ccc(O)cc2O)oc2cc(O)cc(O)c12
outcome [9]: inactive | outcome [10]: inactive | outcome [11]: inactive | activation [14]: -2.26% (inactive) | Potency [1]: inactive | Potency [2]: inactive | Potency [3]: inactive | Potency [4]: inactive | Potency [5]: inactive | activity change, negative = inhibition [6]: 0.962%
